Bioassay records deposited in PubChem BioAssay by National Center for Advancing Translational Sciences (NCATS).
Rango dissoc inh: inhibition of RanGTP-driven Rango-importin beta dissociation; O95149+P62826; 340,000 compounds, 0.071% hits; Potency, µM (series often up to 46.1 µM), for the others: top-dose activity change, negative = inhibition; Biochemical FRET Rango-importin beta, RanGTP-induced dissociation; calls by dose curve; further: % of control where 0% means no effect; nearly all actives have a fitted effect of over 45% in size
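Rango/importin beta premix (0.1/0.25 uM final), PBS + 1 mM DTT + 0.02% Tween-20 + 0.1% BSA; cpd 5 min RT; FRET pre-read; + RanGTP-RCC1 (0.6 uM Ran, 2 mM GTP, 0.2 uM RCC1); 45 min RT; FRET post-read, ex 430, em 486/530 nm.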
PTAP TSG101 blk: blocks PTAP/TSG101 interaction to inhibit HIV-1 budding; Q99816; Fluorescence polarization, FITC-PTAP peptide / Tsg101 binding; Potency, µM (top dose mostly 115 µM), inactives show top-dose activity change, negative = inhibition, hits mostly inhibitors; 340,000 tested, under 10 active; AID 493005; active means well fitted inhibition curve with a large enough effect in the main read-out, with a control signal flat, not every such curve was filed as active; inconclusive means small, poorly fitted or top-dose-only effect, or effect the other way, or a change in a side signal; inactive means no such curve, though single readings can be large or run the other way; further: % of control where 0% means no effect
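Steps: Tsg101 binding domain dispensed (10 uM final), compounds pinned in DMSO, FITC-labeled PTAP-motif peptide added (50 nM final); after 20 min binding at room temperature, polarization measured.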
Rango-impB inh: Rango-importin beta binding inhibition. Q14974. Rango CFP/YFP FRET sensor + importin beta, 45 min. Potency, µM (series often up to 92.2 µM), without a hit: at the top dose inhibition of complex formation. 340,000 compounds, 0.031% hits. AID 540263; calls by dose curve;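 further: 0% = DMSO wells and 100% = buffer wells lacking importin beta; nearly all actives have a fitted effect of over 15% in size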
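Inhibition scored from the CFP 486 nm/YFP 530 nm FRET ratio 45 min after adding 0.125 microM importin beta to 50 nM Rango biosensor preincubated 5 min with compound (room temperature, PBS with DTT, Tween-20, BSA). No-importin wells as positive control.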
ALOX12 inh: blocks human arachidonate 12S-lipoxygenase. AID 1671190. 580,000 compounds, 1.1% hits. P18054. Potency, µM (series often up to 108 µM), for inactives: at the highest dose activity change, negative = inhibition, hits mostly inhibitors. purified 12hLO, xylenol orange hydroperoxide absorbance; further: on the % scale 0 is the no-effect control and ±100 the full control effect
Target sequence (P18054 whole entry, looked up): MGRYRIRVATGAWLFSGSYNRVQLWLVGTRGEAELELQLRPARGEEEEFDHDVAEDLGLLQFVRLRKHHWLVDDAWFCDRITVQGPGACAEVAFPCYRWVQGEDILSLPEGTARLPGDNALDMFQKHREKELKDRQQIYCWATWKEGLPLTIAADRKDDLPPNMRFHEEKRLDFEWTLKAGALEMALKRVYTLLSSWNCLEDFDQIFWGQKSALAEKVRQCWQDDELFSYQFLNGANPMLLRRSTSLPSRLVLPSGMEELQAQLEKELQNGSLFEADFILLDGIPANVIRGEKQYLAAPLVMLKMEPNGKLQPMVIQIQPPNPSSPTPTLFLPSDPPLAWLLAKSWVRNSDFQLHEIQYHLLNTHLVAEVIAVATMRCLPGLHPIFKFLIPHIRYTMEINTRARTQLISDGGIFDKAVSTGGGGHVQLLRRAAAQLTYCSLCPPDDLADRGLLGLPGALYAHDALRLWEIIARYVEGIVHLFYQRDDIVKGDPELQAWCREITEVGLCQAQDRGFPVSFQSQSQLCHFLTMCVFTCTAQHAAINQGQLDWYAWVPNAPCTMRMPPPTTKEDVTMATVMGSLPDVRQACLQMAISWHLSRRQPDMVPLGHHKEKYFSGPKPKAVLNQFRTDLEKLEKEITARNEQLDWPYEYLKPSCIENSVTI
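Purified human 12hLO at 150 nM in 25 mM Hepes, 0.01% Triton X-100, pH 7.0, preincubated 15 min at room temperature with compound. Reaction started with 40 uM arachidonic acid, 30 min at room temperature. Hydroperoxide measured by Fe-xylenol orange, 573/405 nm absorbance ratio.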
TDP1 inh: inhibitors of human tyrosyl-DNA phosphodiesterase TDP1. Q9NUW8. recombinant TDP1, AlphaScreen DNA substrate cleavage. Potency, µM (doses to about 130 µM), for inactives: top-dose activity change, negative = inhibition, hits mostly inhibitors. 350,000 compounds, 0.28% hits. AID 485290; further: on the % scale 0 is the no-effect control and ±100 the full control effect; nearly all actives have a fitted effect of over 40% in size
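Steps: enzyme plus compound, 15 min RT; add biotin/phosphotyrosine-FITC oligonucleotide (15 nM final), react 5 min; add donor/acceptor beads (10 ug/ml final), 10 min; read AlphaScreen. Tdp1 at 1 nM final.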
ClpP mod: qHTS Assay for Activators of ClpP; ATP-dependent Clp protease proteolytic subunit (Bacillus subtilis (strain 168)), P80244; purified B. subtilis ClpP, FRET peptide cleavage, 20 min; Potency, µM (top dose mostly 57.5 µM), inactives show at the highest dose activity change, negative = active; 340,000 compounds, 1.9% hits; AID 651965, 2013; active means well fitted falling curve with a large enough effect; inconclusive means small, poorly fitted or top-dose-only effect; inactive means no such curve, though single readings can be large or run the other way; further: the source files actives as falling curves though it sought activators and does not explain the sign; nearly all actives have a fitted effect of over 65% in size
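Buffer: 100 mM Tris/HCl pH8, 100 mM KCl, 0.05% low protease BSA, 2.5% glycerol, 0.01% Tween-20. ClpP 10 microg/mL final; 20 min RT; delta FRET normalized to ADEP and DMSO controls.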
The depositor's hits bear a star; [ ] = remark or other dose. An excerpt weighted towards active compounds, which were near 2.4% of everything screened. Unless noted, the call rests on the fitted dose curve; in most records, active means well fitted curve in the direction sought with a large enough effect; inconclusive means small, poorly fitted or top-dose-only effect, or another doubt; inactive means no such curve, though single readings can be large; an effect the other way counts as inactive or inconclusive. Potency means the concentration at half of the fitted maximal effect.

Screening Cn1c(C(=O)Nc2ccc(Cl)cc2)cc2cc(Cl)ccc21 returned Rango dissoc inh 3.1%, PTAP TSG101 blk -1.2%, Rango-impB inh 2.2%, ALOX12 inh 17.8µM*, TDP1 inh 1.8% and ClpP mod -15.4%.
Screening Cc1cnc(NC(=O)C2CC(=O)N(c3ccc4c(c3)OCCO4)C2)s1 (stereo unspecified) returned Rango dissoc inh 12.2%, PTAP TSG101 blk -3.5%, Rango-impB inh 0.8%, ALOX12 inh -10.3%, TDP1 inh -3.1% and ClpP mod 28.2µM*.
For C=CCN(CC=C)C(=S)Nc1ccc2nsnc2c1 the results were Rango dissoc inh inconclusive, PTAP TSG101 blk -4.4%, Rango-impB inh inconclusive, ALOX12 inh inconclusive, TDP1 inh 2.6% and ClpP mod -0.7%.
`COc1ccc(CC(=O)OCC(=O)Nc2ncc(Cl)c(C)c2Cl)cc1` gave Rango dissoc inh -1.4%, PTAP TSG101 blk -8.2%, Rango-impB inh inconclusive, ALOX12 inh 11.2µM*, TDP1 inh -11.2% and ClpP mod -5.7%.
CN(C)c1ccc(-n2cc3c(=O)n(C)c(=O)n(C)c3c2)cc1 was read as Rango dissoc inh 4.2%, PTAP TSG101 blk -2.4%, Rango-impB inh -1.8%, ALOX12 inh 0.0%, TDP1 inh 3.2% and ClpP mod -16.3%.
`COc1cc(NC(=O)c2cc(Cl)ccc2Cl)ccc1NC(=O)c1cc2ccccc2o1` gave ALOX12 inh -12.5%, TDP1 inh 3.1%[12.3 µM] and ClpP mod 28.2µM*.
For CCCCn1c(N)c(N(C)C(=O)Cn2c(CC)nc3ccccc32)c(=O)[nH]c1=O the results were ALOX12 inh -11.3%.
Screening Cc1[nH]n(-c2ncc(-c3ccccc3)s2)c(=O)c1C(c1ccc(Br)cc1)C(C#N)C#N (stereo unspecified) returned Rango dissoc inh 13.1%, PTAP TSG101 blk -4.8%, Rango-impB inh 4.7%, ALOX12 inh 25.1µM*, TDP1 inh 5.8% and ClpP mod 21.9%.
O=C1NC(=S)S/C1=C\c1ccc(SCc2ccco2)o1 was read as Rango dissoc inh -27.9%, PTAP TSG101 blk 17.0%, Rango-impB inh inconclusive and ClpP mod 1.2%.
Screening O=C(OCC(=O)N1N=C(c2ccc(Cl)cc2)CC1c1ccco1)c1cncc(Br)c1 (stereo unspecified) returned Rango dissoc inh 0.0%, PTAP TSG101 blk 0.3%, Rango-impB inh -1.7%, ALOX12 inh 7.94µM* and TDP1 inh -0.6%.
Screening COc1ccc(C2CC(=O)Nc3c2ncn3-c2cccc(C(F)(F)F)c2)cc1OC (stereo unspecified) returned ALOX12 inh 28.2µM*.
CC(=O)Nc1ccc2ccc3cccc4ccc1c2c34 was read as Rango dissoc inh inconclusive, PTAP TSG101 blk -5.0%, Rango-impB inh inconclusive, ALOX12 inh -17.5%, TDP1 inh -2.2% and ClpP mod 14.1µM*.
c1ccc(-n2nnnc2SCc2cn3ccccc3n2)cc1 was read as Rango dissoc inh 1.9%, PTAP TSG101 blk -3.5%, Rango-impB inh -0.6%, ALOX12 inh 4.6%, TDP1 inh 6.3% and ClpP mod -5.5%.
`COc1ccc(/C=C(/CC(=O)O)c2nc3ccccc3s2)cc1` gave ALOX12 inh 2.24µM*.
`C=CCn1c(SCc2nc3ccccc3nc2C)nnc1-c1ccoc1C` gave Rango dissoc inh -9.0%, PTAP TSG101 blk -3.4%, Rango-impB inh -1.9%, ALOX12 inh 31.6µM*, TDP1 inh -8.3% and ClpP mod -6.4%.
`CCCCn1c(N)c(N(CCC(C)C)C(=O)c2cc(Cl)nc3ccccc23)c(=O)[nH]c1=O` gave Rango dissoc inh 3.2%, PTAP TSG101 blk -8.8%, Rango-impB inh 0.6%, ALOX12 inh 0.4%, TDP1 inh -10.5% and ClpP mod -2.6%.
